Assay results as given in PubChem BioAssay (EPA / NIEHS).
Inconclusive results are not listed. Calls of active or inactive are those of the source. The calls were made as follows, unless noted: active = hit-call score of the fitted dose curve at least 0.9, where 1 is the maximum; inactive = score below 0.9.

Legend:
[1] = read-out: E-selectin (Homo sapiens) (UniProt P16581); test: BSK_3C_Eselectin: BioMAP Diversity Plus: 3C Assay for Eselectin Biomarker Activity (AID 2283015); conditions: primary human endothelial cells (HUVEC); actives raise or lower the signal;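 as to outcome: cell surface E-selectin protein quantified by ELISA 24 h after dosing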
Outline: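 E-selectin ELISA readout, fitted bidirectionally relative to DMSO, taken 24 h post-dosing in HUVEC cultures of the 3C system. Overt cytotoxicity tracked with sulforhodamine B staining of parallel wells.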

[2] = read-out: Interleukin-1 alpha (IL1a), IL1A (gene 3552); test: BSK_BE3C_IL1a: BioMAP Diversity Plus: BE3C Assay for Interleukin-1 alpha (IL1a) Biomarker Activity (AID 2283016); conditions: primary human bronchial epithelial cells; actives raise or lower the signal
Outline: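 Human primary bronchial epithelial cells (BE3C system) were dosed with compound and IL-1a measured by ELISA 24 h later. Activity was fitted bidirectionally against DMSO baseline; cytotoxicity was tracked in parallel cultures by SRB total-protein staining.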

[3] = read-out: Monocyte Chemoattractant Protein-1 (MCP1), CCL2 (gene 6347); test: BSK_3C_MCP1: BioMAP Diversity Plus: 3C Assay for Monocyte Chemoattractant Protein-1 (MCP1) Biomarker Activity (AID 2283017); conditions: primary human endothelial cells (HUVEC); actives raise or lower the signal
Outline: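 MCP-1 was measured by ELISA 24 h after dosing in primary HUVEC 3C cultures and fitted in both directions relative to DMSO; cytotoxicity was checked by SRB total-protein staining in parallel wells.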

[4] = read-out: Monocyte Chemoattractant Protein-1 (MCP1), CCL2 (gene 6347); test: BSK_4H_MCP1: BioMAP Diversity Plus: 4H Assay for Monocyte Chemoattractant Protein-1 (MCP1) Biomarker Activity (AID 2283018); conditions: primary human endothelial cells (HUVEC); actives raise or lower the signal
Outline: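 Human umbilical vein endothelial cells (4H system) dosed with chemical; MCP-1 measured by ELISA 24 h after dosing. Bidirectional curve fitting against DMSO negative control as baseline; parallel SRB total-protein staining tracks overt cytotoxicity.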

[5] = read-out: Human Leukocyte Antigen - DR isotype (HLADR), HLA-DRA (gene 3122); test: BSK_3C_HLADR: BioMAP Diversity Plus: 3C Assay for Human Leukocyte Antigen - DR isotype (HLADR) Biomarker Activity (AID 2283019); conditions: primary human endothelial cells (HUVEC); actives raise or lower the signal;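 as to outcome: ELISA of cell-surface HLA-DR on HUVEC 24 h after dosing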
Outline: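 Bidirectional fitting against DMSO was applied to the HLA-DR ELISA signal from human umbilical vein endothelial cells, 24 h post-dose. Cytotoxicity came from parallel SRB total-protein staining; 3C proliferation was counted by SRB at 48 h.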

[6] = read-out: Interleukin-8 (IL8), CXCL8 (gene 3576); test: BSK_3C_IL8: BioMAP Diversity Plus: 3C Assay for Interleukin-8 (IL8) Biomarker Activity (AID 2283020); conditions: primary human endothelial cells (HUVEC); actives raise or lower the signal
Outline: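 Primary human umbilical vein endothelial cells (3C system) were exposed to test chemical for 24 h, then IL-8 was quantified by ELISA. Responses were fitted bidirectionally against DMSO vehicle as baseline.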

[7] = read-out: Monokine induced gamma interferon (MIG), CXCL9 (gene 4283); test: BSK_3C_MIG: BioMAP Diversity Plus: 3C Assay for Monokine induced gamma interferon (MIG) Biomarker Activity (AID 2283021); conditions: primary human endothelial cells (HUVEC); actives raise or lower the signal
Outline: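 Primary human umbilical vein endothelial cells in the 3C system were exposed to chemical for 24 h, after which MIG was quantified by ELISA. Activity was fitted bidirectionally against DMSO as negative control and baseline.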

[8] = BSK_3C_SRB: Viability Assessment in the BioMAP Diversity Plus: 3C Assay (AID 2283023); conditions: primary human endothelial cells (HUVEC);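 also: fitted both ways against DMSO so a hit may be signal rise or drop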
Outline: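 Cytotoxicity readout in parallel HUVEC 3C cultures: after 24 h compound exposure, cells fixed with 10% TCA, stained with 0.1% SRB and read at 560 nm. Gain or loss relative to DMSO fitted.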

[9] = read-out: Matrix Metallopeptidase 1 (MMP1), MMP1 (gene 4312); test: BSK_BE3C_MMP1: BioMAP Diversity Plus: BE3C Assay for Matrix Metallopeptidase 1 (MMP1) Biomarker Activity (AID 2283024); conditions: primary human bronchial epithelial cells; actives raise or lower the signal
Outline: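 Primary human bronchial epithelial cells were dosed with test chemicals, and MMP1 levels were measured by ELISA 24 h later. Data were fitted bidirectionally against DMSO as the negative control and activity baseline.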

[10] = BSK_3C_Vis: BioMAP Diversity Plus: 3C Assay for Morphology Visualization (AID 2283025); conditions: primary human endothelial cells (HUVEC);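 also: fitted both ways so gain or loss versus DMSO counts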
Outline: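 Human umbilical vein endothelial cells in the 3C system were imaged by light microscopy 24 h after chemical dosing to record cell morphology. Activity was fitted bidirectionally against DMSO as negative control and baseline; the endpoint serves as a background control.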

[11] = read-out: Pselectin, SELP (gene 6403); test: BSK_4H_Pselectin: BioMAP Diversity Plus: 4H Assay for Pselectin Biomarker Activity (AID 2283026); conditions: primary human endothelial cells (HUVEC); actives raise or lower the signal
Outline: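 Primary human umbilical vein endothelial cells were exposed to test chemical for 24 h, then cell-surface P-selectin was quantified by ELISA. Activity was fitted bidirectionally against DMSO as negative control and baseline.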

[12] = BSK_4H_SRB: Viability Assessment in the BioMAP Diversity Plus: 4H Assay (AID 2283027); conditions: primary human endothelial cells (HUVEC);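 also: cells exposed to compound for 24 h before staining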;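 as to AC50: curves fitted both ways versus DMSO so AC50 may be loss or gain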
Outline: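 Absorbance at 560 nm of SRB-stained total protein served as the viability read-out in confluent primary human umbilical vein endothelium 24 h after chemical treatment. Curves were fitted bidirectionally against DMSO as negative control.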

[13] = BSK_BE3C_SRB: Viability Assessment in the BioMAP Diversity Plus: BE3C Assay (AID 2283028); conditions: primary human bronchial epithelial cells;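 as to AC50: fitted both ways so AC50 may mark signal gain or loss versus DMSO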
Outline: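 Cytotoxicity read-out: SRB (0.1%) staining of TCA-fixed (10%) human lung bronchial epithelial cells, absorbance 560 nm, 24 h post-dosing. Curves fitted both directions relative to DMSO.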

[14] = read-out: Thrombomodulin, THBD (gene 7056); test: BSK_3C_Thrombomodulin: BioMAP Diversity Plus: 3C Assay for Thrombomodulin Biomarker Activity (AID 2283029); conditions: primary human endothelial cells (HUVEC); actives raise or lower the signal
Outline: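 Primary human umbilical vein endothelial cells (3C system) were exposed to chemical for 24 h, then thrombomodulin levels were measured by ELISA. Activity was fitted bidirectionally against the DMSO negative control as baseline.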

[15] = read-out: Urokinase-type plasminogen activator receptor (uPAR), PLAUR (gene 5329); test: BSK_4H_uPAR: BioMAP Diversity Plus: 4H Assay for Urokinase-type plasminogen activator receptor (uPAR) Biomarker Activity (AID 2283030); conditions: primary human endothelial cells (HUVEC); actives raise or lower the signal
Outline: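 uPAR level read by ELISA on HUVEC cultures (BioMAP 4H) 24 h post-dosing, analyzed for gain or loss relative to DMSO. Parallel SRB staining assessed overt cytotoxicity.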

[16] = read-out: Vascular endothelial growth factor receptor 2 (Homo sapiens) (UniProt P35968); test: BSK_4H_VEGFRII: BioMAP Diversity Plus: 4H Assay for Vascular endothelial growth factor receptor 2 (VEGFR2) Biomarker Activity (AID 2283031); conditions: primary human endothelial cells (HUVEC); actives raise or lower the signal;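 as to AC50: cell-surface VEGFR2 protein level quantified by ELISA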
Outline: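 Measured by ELISA after 24 h of compound treatment: VEGFR2 on primary human umbilical vein endothelial cells, fitted in both directions relative to DMSO. Parallel cultures received SRB staining (560 nm) for overt cytotoxicity.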

[17] = target: human Retinoid X Receptor beta (RXRb), RXRB (gene 6257) (UniProt P28702); test: ATG_RXRb_TRANS: Attagene TRANS-FACTORIAL HepG2 Assay for human Retinoid X Receptor beta (RXRb) (AID 2283013; active = hit-call score of the fitted dose curve at least 0.9, where 1 is the maximum)
Outline: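 HepG2 cells transiently transfected with multiplexed reporter units driven by GAL4-UAS and exogenous chimeric NR-Gal4 proteins; treated 24 h. Reporter mRNA measured by RT-PCR, 6-FAM labelling and capillary electrophoresis; gain-of-signal fitted versus DMSO baseline.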

[18] = target: human Vitamin D Receptor (VDR), VDR (gene 7421) (UniProt P11473); test: ATG_VDR_TRANS: Attagene TRANS-FACTORIAL HepG2 Assay for human Vitamin D Receptor (VDR) (AID 2283022; active = hit-call score of the fitted dose curve at least 0.9, where 1 is the maximum)
Outline: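 Transactivation by an exogenous VDR-Gal4 chimera in transiently transfected HepG2 cells was measured as reporter transcript level 24 hours after chemical treatment. RT-PCR products were analysed by capillary electrophoresis and fitted in the positive direction relative to DMSO.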

Chain of E-selectin (Homo sapiens) (P16581 whole entry, looked up): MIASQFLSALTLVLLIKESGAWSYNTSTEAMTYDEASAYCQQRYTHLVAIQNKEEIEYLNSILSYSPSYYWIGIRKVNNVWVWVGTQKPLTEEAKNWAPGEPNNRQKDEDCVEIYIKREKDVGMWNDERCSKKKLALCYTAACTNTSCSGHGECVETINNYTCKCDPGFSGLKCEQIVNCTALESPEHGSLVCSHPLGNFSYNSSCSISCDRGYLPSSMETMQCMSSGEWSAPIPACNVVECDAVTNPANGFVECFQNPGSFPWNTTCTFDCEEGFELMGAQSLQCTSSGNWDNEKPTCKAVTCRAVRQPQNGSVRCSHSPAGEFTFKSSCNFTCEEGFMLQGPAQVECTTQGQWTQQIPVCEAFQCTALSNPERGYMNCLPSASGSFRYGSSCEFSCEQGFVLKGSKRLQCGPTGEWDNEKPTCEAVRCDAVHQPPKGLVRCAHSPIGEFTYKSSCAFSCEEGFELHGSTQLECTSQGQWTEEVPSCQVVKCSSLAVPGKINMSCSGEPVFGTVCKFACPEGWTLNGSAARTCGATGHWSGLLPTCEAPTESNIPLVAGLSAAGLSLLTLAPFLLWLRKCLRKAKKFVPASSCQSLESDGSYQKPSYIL
Chain of human Vitamin D Receptor (VDR), VDR (gene 7421) (P11473 whole entry, looked up, the tested form may be a part): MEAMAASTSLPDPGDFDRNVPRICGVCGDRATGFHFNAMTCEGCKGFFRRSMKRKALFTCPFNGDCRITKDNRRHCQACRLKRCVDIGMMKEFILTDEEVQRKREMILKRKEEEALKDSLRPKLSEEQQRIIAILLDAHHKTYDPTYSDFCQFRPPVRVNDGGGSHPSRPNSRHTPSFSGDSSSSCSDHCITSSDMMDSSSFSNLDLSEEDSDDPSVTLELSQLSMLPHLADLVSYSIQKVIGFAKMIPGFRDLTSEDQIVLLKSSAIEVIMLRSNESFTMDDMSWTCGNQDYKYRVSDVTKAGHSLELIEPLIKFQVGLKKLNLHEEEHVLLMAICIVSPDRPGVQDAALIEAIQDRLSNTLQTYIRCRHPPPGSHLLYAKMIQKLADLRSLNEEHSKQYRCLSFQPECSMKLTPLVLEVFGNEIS
Chain of human Retinoid X Receptor beta (RXRb), RXRB (gene 6257) (P28702 whole entry, looked up, the tested form may be a part): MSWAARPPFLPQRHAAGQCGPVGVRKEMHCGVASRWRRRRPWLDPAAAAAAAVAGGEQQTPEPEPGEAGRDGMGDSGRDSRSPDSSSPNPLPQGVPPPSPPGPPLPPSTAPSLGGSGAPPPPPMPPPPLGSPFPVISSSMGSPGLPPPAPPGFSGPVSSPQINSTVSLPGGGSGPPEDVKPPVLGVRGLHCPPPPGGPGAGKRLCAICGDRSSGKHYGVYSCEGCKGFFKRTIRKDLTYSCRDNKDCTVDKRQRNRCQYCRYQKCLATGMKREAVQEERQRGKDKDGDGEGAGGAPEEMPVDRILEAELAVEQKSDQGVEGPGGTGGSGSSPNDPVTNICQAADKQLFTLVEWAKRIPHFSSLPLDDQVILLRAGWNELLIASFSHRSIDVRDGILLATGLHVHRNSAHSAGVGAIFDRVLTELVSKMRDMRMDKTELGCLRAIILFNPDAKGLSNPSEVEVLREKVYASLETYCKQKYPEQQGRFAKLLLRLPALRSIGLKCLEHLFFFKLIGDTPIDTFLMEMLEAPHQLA

## COP(=S)(OC)Oc1nc(Cl)c(Cl)cc1Cl
[1]
  AC50: 35.2 µM (active)
[2]
  outcome: inactive
[3]
  outcome: inactive
[4]
  outcome: inactive
[5]
  outcome: inactive
[6]
  outcome: inactive
[7]
  outcome: inactive
[8]
  AC50: 20 µM (active)
[9]
  outcome: inactive
[10]
  AC50: 39 µM (active)
[11]
  AC50: 20 µM (active)
[12]
  outcome: inactive
[13]
  outcome: inactive
[14]
  outcome: inactive
[15]
  outcome: inactive

## CCCCC(CC)COC(=O)c1ccccc1C(=O)OCC(CC)CCCC (stereo unspecified)
[1]
  outcome: inactive
[2]
  outcome: inactive
[3]
  outcome: inactive
[4]
  AC50: 14 µM (active)
[5]
  AC50: 15.5 µM (active)
[6]
  outcome: inactive
[7]
  outcome: inactive
[9]
  outcome: inactive
[10]
  AC50: 39 µM (active)
[11]
  AC50: 15.6 µM (active)
[12]
  outcome: inactive
[13]
  AC50: 11 µM (active)
[14]
  outcome: inactive
[15]
  outcome: inactive
[16]
  outcome: inactive

## CCOP(=S)(OCC)SCn1c(=O)oc2cc(Cl)ccc21
[17]
  outcome: inactive
[1]
  outcome: inactive
[2]
  outcome: inactive
[3]
  outcome: inactive
[4]
  outcome: inactive
[5]
  outcome: inactive
[6]
  outcome: inactive
[7]
  outcome: inactive
[8]
  AC50: 30.2 µM (active)
[9]
  outcome: inactive
[10]
  AC50: 39 µM (active)
[11]
  AC50: 29.6 µM (active)
[12]
  outcome: inactive
[13]
  outcome: inactive
[14]
  outcome: inactive
[15]
  outcome: inactive

## C=CCC1=C(C)[C@@H](OC(=O)[C@@H]2[C@@H](C=C(C)C)C2(C)C)CC1=O
[1]
  AC50: 31.2 µM (active)
[2]
  outcome: inactive
[3]
  AC50: 32 µM (active)
[4]
  AC50: 23.4 µM (active)
[5]
  AC50: 34.4 µM (active)
[6]
  AC50: 35.4 µM (active)
[7]
  outcome: inactive
[18]
  outcome: inactive
[9]
  outcome: inactive
[10]
  AC50: 13.7 µM (active)
[11]
  AC50: 31.6 µM (active)
[12]
  AC50: 30.2 µM (active)
[13]
  AC50: 18.8 µM (active)
[14]
  outcome: inactive
[15]
  outcome: inactive
[16]
  AC50: 35.8 µM (active)

## CCNc1nc(Cl)nc(NCC)n1
[17]
  outcome: inactive
[1]
  outcome: inactive
[2]
  outcome: inactive
[3]
  outcome: inactive
[4]
  outcome: inactive
[5]
  outcome: inactive
[6]
  outcome: inactive
[7]
  outcome: inactive
[18]
  outcome: inactive
[8]
  outcome: inactive
[9]
  outcome: inactive
[10]
  outcome: inactive
[11]
  outcome: inactive
[12]
  outcome: inactive
[13]
  outcome: inactive
[14]
  outcome: inactive
[15]
  outcome: inactive
[16]
  outcome: inactive

## N#CC(CCc1ccc(Cl)cc1)(Cn1cncn1)c1ccccc1 (stereo unspecified)
[1]
  outcome: inactive
[2]
  outcome: inactive
[3]
  outcome: inactive
[4]
  outcome: inactive
[5]
  outcome: inactive
[6]
  outcome: inactive
[7]
  outcome: inactive
[8]
  AC50: 20 µM (active)
[9]
  outcome: inactive
[10]
  AC50: 39 µM (active)
[11]
  outcome: inactive
[12]
  outcome: inactive
[13]
  AC50: 13.5 µM (active)
[14]
  outcome: inactive
[15]
  outcome: inactive
[16]
  outcome: inactive
